This passage reports binding signal results from article PMC7862700, “An all-to-all approach to the identification of sequence-specific readers for epigenetic DNA modifications on cytosine”.

Common to all, as to experiment: DAPPL (digital affinity profiling via proximity ligation, sequencing); 10 mM Tris-HCl pH 7.5, 50 mM NaCl, 1 mM DTT, 4% glycerol, room temperature, 30 min; GST-TFs on glutathione beads, 16-mer random dsDNA library, 0.1% formaldehyde crosslink after washing; high values mean tight binding
What all share (conditions): protein: recombinant; tags: N-terminal GST; dsDNA, one strand shown

One experiment concerns the target T1, FLI1 (Homo sapiens, UniProt Q01543 1-452).
T1 sequence: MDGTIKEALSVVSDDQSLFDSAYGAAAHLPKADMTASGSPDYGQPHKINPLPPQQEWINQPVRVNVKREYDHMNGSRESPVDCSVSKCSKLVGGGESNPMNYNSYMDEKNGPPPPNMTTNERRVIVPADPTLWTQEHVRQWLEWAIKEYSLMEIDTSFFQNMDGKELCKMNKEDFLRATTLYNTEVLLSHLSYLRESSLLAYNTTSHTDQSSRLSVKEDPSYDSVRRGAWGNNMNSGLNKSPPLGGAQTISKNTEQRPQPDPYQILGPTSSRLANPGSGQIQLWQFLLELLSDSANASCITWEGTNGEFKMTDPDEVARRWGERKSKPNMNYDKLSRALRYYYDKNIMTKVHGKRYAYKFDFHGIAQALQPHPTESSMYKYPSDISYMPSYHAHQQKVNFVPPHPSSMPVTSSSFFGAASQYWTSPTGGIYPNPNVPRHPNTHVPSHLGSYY
The method, boiled down: (§1)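 Binding signal is each hexamer's read frequency for a factor divided by its frequency in the tag-only sample. The factors were GST-fused human transcription factors from yeast, captured on glutathione beads, DNA-barcoded and pooled with that sample. Pools were incubated with 200 nmole of a random double-stranded 16-mer DNA library in Tris/NaCl/DTT/glycerol buffer at room temperature for 30 min, then washed, crosslinked with 0.1% formaldehyde, proximity-ligated with BsaI/T4 ligase (1 h, 37 °C), PCR-amplified and sequenced on an Illumina NextSeq500.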

The next experiment addresses T2, ELK1 (Homo sapiens, UniProt P19419 1-428).
T2 sequence: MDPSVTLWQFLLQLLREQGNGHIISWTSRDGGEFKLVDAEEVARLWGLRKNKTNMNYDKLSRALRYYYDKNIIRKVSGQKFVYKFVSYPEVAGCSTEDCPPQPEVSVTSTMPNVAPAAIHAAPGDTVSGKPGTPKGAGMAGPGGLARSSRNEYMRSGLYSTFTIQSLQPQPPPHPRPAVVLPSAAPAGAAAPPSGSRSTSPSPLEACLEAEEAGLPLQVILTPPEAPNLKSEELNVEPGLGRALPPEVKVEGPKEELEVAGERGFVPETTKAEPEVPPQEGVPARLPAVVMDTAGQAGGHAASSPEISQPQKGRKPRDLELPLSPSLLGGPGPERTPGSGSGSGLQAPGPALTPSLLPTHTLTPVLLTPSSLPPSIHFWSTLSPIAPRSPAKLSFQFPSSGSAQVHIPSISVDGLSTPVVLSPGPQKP
A digest of the protocol:
as §1

For another experiment, the target named is T3, GABPA (Homo sapiens, UniProt Q06546 1-454).
T3 sequence: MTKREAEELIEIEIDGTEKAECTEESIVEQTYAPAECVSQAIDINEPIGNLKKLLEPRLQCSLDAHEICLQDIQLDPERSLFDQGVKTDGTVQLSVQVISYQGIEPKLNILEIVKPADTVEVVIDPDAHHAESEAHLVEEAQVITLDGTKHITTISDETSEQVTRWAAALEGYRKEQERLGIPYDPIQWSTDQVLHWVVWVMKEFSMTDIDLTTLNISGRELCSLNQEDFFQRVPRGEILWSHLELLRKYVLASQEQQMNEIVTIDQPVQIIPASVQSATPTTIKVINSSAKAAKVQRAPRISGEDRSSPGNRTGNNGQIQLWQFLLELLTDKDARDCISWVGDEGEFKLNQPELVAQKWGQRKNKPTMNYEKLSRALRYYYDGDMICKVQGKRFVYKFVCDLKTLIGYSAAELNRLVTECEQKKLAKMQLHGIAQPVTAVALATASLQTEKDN
A digest of the protocol: as §1

For another experiment, the target named is T4, ERG (Homo sapiens, UniProt P11308 1-479).
T4 sequence: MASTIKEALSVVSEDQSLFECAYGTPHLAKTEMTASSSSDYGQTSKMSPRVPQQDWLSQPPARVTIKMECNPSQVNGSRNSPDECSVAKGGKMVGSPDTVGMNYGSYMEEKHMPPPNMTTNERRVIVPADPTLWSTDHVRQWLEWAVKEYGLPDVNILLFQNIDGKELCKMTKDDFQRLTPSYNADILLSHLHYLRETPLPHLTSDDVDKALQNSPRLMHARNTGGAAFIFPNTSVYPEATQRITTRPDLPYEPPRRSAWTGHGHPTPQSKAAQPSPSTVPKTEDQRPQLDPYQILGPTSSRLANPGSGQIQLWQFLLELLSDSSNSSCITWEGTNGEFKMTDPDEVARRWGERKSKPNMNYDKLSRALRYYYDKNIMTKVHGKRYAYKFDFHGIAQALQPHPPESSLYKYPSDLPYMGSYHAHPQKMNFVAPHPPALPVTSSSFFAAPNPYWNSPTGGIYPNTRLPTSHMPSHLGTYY
A digest of the protocol:
as §1

A further experiment addresses ELF1 (Homo sapiens, UniProt P32519 1-619). A digest of the protocol: as §1
A further experiment has as its target T5, EHF (Homo sapiens, UniProt Q9NZC4 1-300).
T5 sequence: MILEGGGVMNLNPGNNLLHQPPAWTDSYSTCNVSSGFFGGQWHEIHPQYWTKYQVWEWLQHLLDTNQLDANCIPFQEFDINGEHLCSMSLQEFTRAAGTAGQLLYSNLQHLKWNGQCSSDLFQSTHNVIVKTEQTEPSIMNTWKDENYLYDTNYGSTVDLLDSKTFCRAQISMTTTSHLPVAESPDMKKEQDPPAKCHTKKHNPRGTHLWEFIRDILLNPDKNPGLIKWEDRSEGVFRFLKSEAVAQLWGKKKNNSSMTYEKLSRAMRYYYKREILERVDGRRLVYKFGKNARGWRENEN
The method, boiled down: as §1

For the next experiment, the target named is SPI1 (Homo sapiens, UniProt P17947 1-270). A digest of the protocol:
as §1

Another experiment deals with SPIB (Homo sapiens, UniProt Q01892 1-262). The method, boiled down: as §1
A further experiment addresses T6, ELK3 (Homo sapiens, UniProt P41970 1-407).
T6 sequence: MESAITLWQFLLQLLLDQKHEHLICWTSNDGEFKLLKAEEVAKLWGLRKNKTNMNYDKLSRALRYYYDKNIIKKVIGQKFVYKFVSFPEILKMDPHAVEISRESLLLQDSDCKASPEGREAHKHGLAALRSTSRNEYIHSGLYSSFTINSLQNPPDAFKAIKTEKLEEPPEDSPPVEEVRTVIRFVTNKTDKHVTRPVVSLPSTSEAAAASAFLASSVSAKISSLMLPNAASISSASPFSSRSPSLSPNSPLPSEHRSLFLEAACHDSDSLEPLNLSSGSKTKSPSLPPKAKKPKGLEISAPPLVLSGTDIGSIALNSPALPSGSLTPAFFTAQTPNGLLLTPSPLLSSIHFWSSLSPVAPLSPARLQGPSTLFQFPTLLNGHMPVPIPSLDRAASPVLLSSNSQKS
A digest of the protocol: as §1

ELF1, sequence (P32519 whole entry): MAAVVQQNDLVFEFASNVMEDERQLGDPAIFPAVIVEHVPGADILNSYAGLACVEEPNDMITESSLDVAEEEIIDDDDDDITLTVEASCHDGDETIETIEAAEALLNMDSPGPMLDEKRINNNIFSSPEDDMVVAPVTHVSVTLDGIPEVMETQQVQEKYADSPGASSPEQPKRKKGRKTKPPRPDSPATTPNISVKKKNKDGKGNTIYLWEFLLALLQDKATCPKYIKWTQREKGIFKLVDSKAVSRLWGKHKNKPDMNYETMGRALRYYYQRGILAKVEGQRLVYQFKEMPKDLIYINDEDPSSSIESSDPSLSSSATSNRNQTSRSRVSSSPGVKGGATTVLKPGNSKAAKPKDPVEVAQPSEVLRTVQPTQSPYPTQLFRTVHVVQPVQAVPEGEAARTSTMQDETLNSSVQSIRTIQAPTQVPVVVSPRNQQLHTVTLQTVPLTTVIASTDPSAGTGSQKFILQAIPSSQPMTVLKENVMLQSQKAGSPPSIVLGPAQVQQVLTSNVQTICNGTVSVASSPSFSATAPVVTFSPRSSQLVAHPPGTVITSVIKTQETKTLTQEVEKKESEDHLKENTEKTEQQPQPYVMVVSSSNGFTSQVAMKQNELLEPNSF
SPIB, sequence (Q01892 whole entry): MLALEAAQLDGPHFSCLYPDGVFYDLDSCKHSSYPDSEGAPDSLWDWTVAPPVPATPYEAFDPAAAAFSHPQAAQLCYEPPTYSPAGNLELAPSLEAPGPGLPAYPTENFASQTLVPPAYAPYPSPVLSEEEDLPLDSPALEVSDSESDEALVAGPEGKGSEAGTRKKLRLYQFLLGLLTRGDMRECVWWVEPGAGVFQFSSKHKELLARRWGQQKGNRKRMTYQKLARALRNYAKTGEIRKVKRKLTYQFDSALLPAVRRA

On to CTACTT, for which the binding signal is 1.85 fold enrichment (6-mer frequency, TF over GST control) with FLI1; 1.77 fold enrichment (6-mer frequency, TF over GST control) in the experiment with ELK1; 1.72 fold enrichment (6-mer frequency, TF over GST control) with GABPA; 1.96 fold enrichment (6-mer frequency, TF over GST control) with ERG; 1.85 fold enrichment (6-mer frequency, TF over GST control) with ELF1; 1.92 fold enrichment (6-mer frequency, TF over GST control) with EHF. In addition, the binding signal with SPI1 was 2.05 fold enrichment (6-mer frequency, TF over GST control); in the experiment with SPIB it was 1.96 fold enrichment (6-mer frequency, TF over GST control); with ELK3, 1.88 fold enrichment (6-mer frequency, TF over GST control).
Take TAGCCT: the binding signal is 1.27 fold enrichment (6-mer frequency, TF over GST control) in the experiment with FLI1; 1.21 fold enrichment (6-mer frequency, TF over GST control) in the experiment with ELK1; 1.18 fold enrichment (6-mer frequency, TF over GST control) with GABPA; 1.23 fold enrichment (6-mer frequency, TF over GST control) with ERG; 1.28 fold enrichment (6-mer frequency, TF over GST control) in the experiment with ELF1; 1.26 fold enrichment (6-mer frequency, TF over GST control) with EHF. The binding signal in the experiment with SPI1 was 1.23 fold enrichment (6-mer frequency, TF over GST control); with SPIB, 1.2 fold enrichment (6-mer frequency, TF over GST control); with ELK3, 1.14 fold enrichment (6-mer frequency, TF over GST control).
Take TCTAGT: the binding signal is 1.05 fold enrichment (6-mer frequency, TF over GST control) with FLI1; 1.12 fold enrichment (6-mer frequency, TF over GST control) in the experiment with ELK1; 1.17 fold enrichment (6-mer frequency, TF over GST control) with GABPA; 1.1 fold enrichment (6-mer frequency, TF over GST control) with ERG; 1.12 fold enrichment (6-mer frequency, TF over GST control) in the experiment with ELF1; 1.08 fold enrichment (6-mer frequency, TF over GST control) in the experiment with EHF. The binding signal was 1.03 fold enrichment (6-mer frequency, TF over GST control) with SPI1; 1.08 fold enrichment (6-mer frequency, TF over GST control) with SPIB; 1.05 fold enrichment (6-mer frequency, TF over GST control) with ELK3.
As for GATCTT, the binding signal with FLI1 is 1.29 fold enrichment (6-mer frequency, TF over GST control); in the experiment with ELK1, 1.33 fold enrichment (6-mer frequency, TF over GST control); with GABPA it was 1.32 fold enrichment (6-mer frequency, TF over GST control); with ERG it was 1.35 fold enrichment (6-mer frequency, TF over GST control); with ELF1 it was 1.23 fold enrichment (6-mer frequency, TF over GST control); with EHF, 1.22 fold enrichment (6-mer frequency, TF over GST control). The binding signal with SPI1 is 1.19 fold enrichment (6-mer frequency, TF over GST control); with SPIB, 1.36 fold enrichment (6-mer frequency, TF over GST control); with ELK3, 1.29 fold enrichment (6-mer frequency, TF over GST control).
Turning to ATTGAT, the binding signal in the experiment with FLI1 is 1.28 fold enrichment (6-mer frequency, TF over GST control); with ELK1, 1.35 fold enrichment (6-mer frequency, TF over GST control); with GABPA it was 1.39 fold enrichment (6-mer frequency, TF over GST control); in the experiment with ERG, 1.33 fold enrichment (6-mer frequency, TF over GST control); with ELF1 it was 1.31 fold enrichment (6-mer frequency, TF over GST control); with EHF it was 1.17 fold enrichment (6-mer frequency, TF over GST control). In addition, the binding signal with SPI1 is 1.24 fold enrichment (6-mer frequency, TF over GST control); in the experiment with SPIB, 1.16 fold enrichment (6-mer frequency, TF over GST control); in the experiment with ELK3, 1.33 fold enrichment (6-mer frequency, TF over GST control).
For the sequence TTCAGC, the binding signal is 1.27 fold enrichment (6-mer frequency, TF over GST control) with FLI1; 1.2 fold enrichment (6-mer frequency, TF over GST control) with ELK1; 1.26 fold enrichment (6-mer frequency, TF over GST control) with GABPA; 1.24 fold enrichment (6-mer frequency, TF over GST control) in the experiment with ERG; 1.23 fold enrichment (6-mer frequency, TF over GST control) with ELF1; 1.25 fold enrichment (6-mer frequency, TF over GST control) with EHF. In addition, the binding signal with SPI1 was 1.18 fold enrichment (6-mer frequency, TF over GST control); with SPIB it was 1.18 fold enrichment (6-mer frequency, TF over GST control); with ELK3, 1.27 fold enrichment (6-mer frequency, TF over GST control).
Take TGCCTC: the binding signal in the experiment with FLI1 was 1.39 fold enrichment (6-mer frequency, TF over GST control); in the experiment with ELK1, 1.31 fold enrichment (6-mer frequency, TF over GST control); in the experiment with GABPA, 1.36 fold enrichment (6-mer frequency, TF over GST control); with ERG, 1.35 fold enrichment (6-mer frequency, TF over GST control); with ELF1 it was 1.31 fold enrichment (6-mer frequency, TF over GST control); in the experiment with EHF, 1.26 fold enrichment (6-mer frequency, TF over GST control). In addition, the binding signal with SPI1 is 1.39 fold enrichment (6-mer frequency, TF over GST control); in the experiment with SPIB, 1.4 fold enrichment (6-mer frequency, TF over GST control); with ELK3, 1.27 fold enrichment (6-mer frequency, TF over GST control).
